Results: PubChem BioAssay (NCATS)
Results filed as inconclusive are left out. The source made the active and inactive calls. Unless noted, calls come from the whole dose curve; as a rule, active = well fitted curve in the direction sought with a large enough effect; inconclusive = small, poorly fitted or top-dose-only effect, or another doubt; inactive = no such curve, though single readings can be large; an effect the other way counts as inactive or inconclusive.

Assays:
[1] = qHTS for differential inhibitors of proliferation of Plasmodium falciparum line Dd2 (AID 1882); settings: Potency: Plasmodium falciparum Dd2 proliferation inhibition; series mostly up to 28.7 µM; note: nearly all actives have a fitted effect of over 65% in size; note: potency is the fitted concentration of half-maximal effect
In short: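 SYBR Green DNA fluorescence (ex 485, em 535 nm) after overnight lysis quantifies parasite growth; compound exposure lasted 72 h at 37 C on infected red cells at 2.5% hematocrit, 0.3% parasitemia (final). Artemisinin 0.29 uM and vehicle wells define normalization.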

[2] = qHTS for differential inhibitors of proliferation of Plasmodium falciparum line HB3 (AID 1886); settings: Potency: Plasmodium falciparum HB3 proliferation inhibition; series mostly up to 28.7 µM;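 note: parasites grown with compound for 72 h before SYBR Green readout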; note: potency is the fitted concentration of half-maximal effect
[3] = qHTS Assay for Modulators of Human Peripheral Myelin Protein 22 (PMP22) Expression/Activity (AID 1967; active = well fitted curve in the direction sought with a large enough effect in the signal ratio; the % refers to the signal ratio); settings: Cell-based PMP22 reporter, dual-color luciferase ratio, 0% = compound-free control cells, mouse Pmp22 promoter in mouse Schwann cells; series mostly up to 115 µM
In short: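 Mouse MSC80 Schwann cells carrying Pmp22 promoter–green click beetle luciferase plus EF-alpha–red luciferase control, dosed 24 h at 37 °C. Dual-filter luminescence, overlap-corrected; %Activity from green/red ratio normalised to untreated cells, concentration-response curves fitted.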

[4] = molecular target: ATP-dependent DNA helicase Q1 (Homo sapiens) (UniProt P46063); test: qHTS Validation Assay for Inhibitors of RecQ-Like Dna Helicase 1 (RECQ1) (AID 2353); settings: recombinant RECQ1 helicase DNA unwinding assay; series mostly up to 25.6 µM; note: potency is the fitted concentration of half-maximal effect
ATP-dependent DNA helicase Q1 (Homo sapiens), sequence (P46063 whole entry, looked up): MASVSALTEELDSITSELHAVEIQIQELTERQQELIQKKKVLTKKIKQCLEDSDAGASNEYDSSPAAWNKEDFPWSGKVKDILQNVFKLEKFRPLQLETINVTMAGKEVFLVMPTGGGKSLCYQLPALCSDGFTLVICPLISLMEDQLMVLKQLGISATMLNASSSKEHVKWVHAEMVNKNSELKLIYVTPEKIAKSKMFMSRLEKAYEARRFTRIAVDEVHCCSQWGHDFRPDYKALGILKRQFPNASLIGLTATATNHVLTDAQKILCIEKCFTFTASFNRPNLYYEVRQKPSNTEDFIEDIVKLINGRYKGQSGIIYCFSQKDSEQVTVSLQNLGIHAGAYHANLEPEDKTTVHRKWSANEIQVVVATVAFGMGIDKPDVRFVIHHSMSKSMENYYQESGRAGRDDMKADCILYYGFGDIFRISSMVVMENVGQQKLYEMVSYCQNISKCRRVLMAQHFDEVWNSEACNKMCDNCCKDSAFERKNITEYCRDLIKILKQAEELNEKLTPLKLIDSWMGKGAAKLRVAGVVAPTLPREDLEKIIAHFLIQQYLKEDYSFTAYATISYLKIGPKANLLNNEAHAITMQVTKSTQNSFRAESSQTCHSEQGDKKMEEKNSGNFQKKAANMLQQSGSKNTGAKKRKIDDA
In short: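 RECQ1T1 50 nM; forked duplex (20 bp + 30-nt ss tails) 200 nM, ATP 2 mM final; pH 8.0, 2 mM MgCl2, 2.5 ug/ml poly(dI-dC); 15 min compound preincubation; discontinuous kinetic read over 2 h at RT.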

[5] = Cytometric Cell-Based qHTS for Inhibitors of the mTORC1 Signaling Pathway in MEF (Tsc2-/-, p53-/-) Cells (AID 2660); settings: mTORC1 pathway cytometry; series mostly up to 38.3 µM;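 note: Tsc2 and p53 null MEFs carrying empty vector with compound for 24 h; percent of cells above a phospho-rpS6 to PI ratio cutoff in each well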
In short: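 Cells are plated, treated with compound for 24 hrs at 37 degree Celsius, then fixed, blocked and immunostained for phospho-rpS6 Ser235/236. Propidium iodide counterstain follows. Per-well % positive cells is derived from the PI-normalized phospho-S6 signal.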

[6] = High Content Imaging Cell-Based qHTS for Inhibitors of the mTORC1 Signaling Pathway in MEF (Tsc2-/-, p53-/-) Cells (AID 2666); settings: series mostly up to 38.3 µM;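 note: percent of cells scored positive for phospho-rpS6 Ser235/236 immunostaining by imaging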
In short: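 MEF Tsc2-/- p53-/- (empty vector), DMEM/10% FBS; cpd 24 h 37 °C; PFA fix, Alexa-488 p-rpS6 S235/236 Ab, Hoechst; imaged; rapamycin-defined inhibition; % positive cells/well.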

[7] = High Content Imaging Cell-Based qHTS for Inhibitors of the mTORC1 Signaling Pathway in MEF Cells (AID 2667); settings: series mostly up to 38.3 µM; note: potency is the fitted concentration of half-maximal effect
In short: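 Read-out is the share of phospho-rpS6-positive cells per well, from Hoechst-normalized Alexa-488 Ser235/236 staining imaged on IN Cell. Cells: WT Tsc2-expressing Tsc2-/-, p53-/- MEFs exposed to compound for 24 hrs.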

[8] = Cytometry Cell-Based qHTS for Inhibitors of the mTORC1 Signaling Pathway in MEF cells (AID 2668); settings: mTORC1 pathway readout; series mostly up to 38.3 µM;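 note: Tsc2-/- p53-/- mouse embryonic fibroblasts stably re-expressing wild-type Tsc2; percent cells positive for phospho-rpS6 Ser235/236 relative to propidium iodide stain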
In short: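 MEFs (Tsc2-/-, p53-/- stably expressing WT Tsc2) treated 24 h at 37 degree Celsius, fixed, stained with Alexa-488 anti-phospho-rpS6 Ser235/236 and propidium iodide; Acumen laser scanning. Reported as % positive cells, phospho-S6 normalized to PI.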

[9] = Validation screen for small molecules that induce DNA re-replication in MCF 10A normal breast cells (AID 463097); settings: MCF 10A cells, DNA re-replication phenotype imaging; series mostly up to 46.1 µM; note: nearly all actives have a fitted effect of over 60% in size; note: potency is the fitted concentration of half-maximal effect
In short: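 MCF 10A cells exposed to compound 48 hr at 37 C, 5% CO2, then Hoechst-stained 40 min. Laser-scanning imaging of nuclear DNA content (405 nm ex, 500-530 nm em); re-replication scored as rise in nuclei with elevated fluorescence intensity.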

[10] = molecular target: DNA polymerase III PolC-type (Bacillus subtilis (strain 168)) (UniProt P13267); test: qHTS Validation Assay for the Inhibitors of DNA Replication in Gram-Positive Bacteria (AID 485295); settings: Gram-positive bacterial DNA replication assay; series mostly up to 57.1 µM; note: potency is the fitted concentration of half-maximal effect
DNA polymerase III PolC-type (Bacillus subtilis (strain 168)), sequence (P13267 whole entry, looked up): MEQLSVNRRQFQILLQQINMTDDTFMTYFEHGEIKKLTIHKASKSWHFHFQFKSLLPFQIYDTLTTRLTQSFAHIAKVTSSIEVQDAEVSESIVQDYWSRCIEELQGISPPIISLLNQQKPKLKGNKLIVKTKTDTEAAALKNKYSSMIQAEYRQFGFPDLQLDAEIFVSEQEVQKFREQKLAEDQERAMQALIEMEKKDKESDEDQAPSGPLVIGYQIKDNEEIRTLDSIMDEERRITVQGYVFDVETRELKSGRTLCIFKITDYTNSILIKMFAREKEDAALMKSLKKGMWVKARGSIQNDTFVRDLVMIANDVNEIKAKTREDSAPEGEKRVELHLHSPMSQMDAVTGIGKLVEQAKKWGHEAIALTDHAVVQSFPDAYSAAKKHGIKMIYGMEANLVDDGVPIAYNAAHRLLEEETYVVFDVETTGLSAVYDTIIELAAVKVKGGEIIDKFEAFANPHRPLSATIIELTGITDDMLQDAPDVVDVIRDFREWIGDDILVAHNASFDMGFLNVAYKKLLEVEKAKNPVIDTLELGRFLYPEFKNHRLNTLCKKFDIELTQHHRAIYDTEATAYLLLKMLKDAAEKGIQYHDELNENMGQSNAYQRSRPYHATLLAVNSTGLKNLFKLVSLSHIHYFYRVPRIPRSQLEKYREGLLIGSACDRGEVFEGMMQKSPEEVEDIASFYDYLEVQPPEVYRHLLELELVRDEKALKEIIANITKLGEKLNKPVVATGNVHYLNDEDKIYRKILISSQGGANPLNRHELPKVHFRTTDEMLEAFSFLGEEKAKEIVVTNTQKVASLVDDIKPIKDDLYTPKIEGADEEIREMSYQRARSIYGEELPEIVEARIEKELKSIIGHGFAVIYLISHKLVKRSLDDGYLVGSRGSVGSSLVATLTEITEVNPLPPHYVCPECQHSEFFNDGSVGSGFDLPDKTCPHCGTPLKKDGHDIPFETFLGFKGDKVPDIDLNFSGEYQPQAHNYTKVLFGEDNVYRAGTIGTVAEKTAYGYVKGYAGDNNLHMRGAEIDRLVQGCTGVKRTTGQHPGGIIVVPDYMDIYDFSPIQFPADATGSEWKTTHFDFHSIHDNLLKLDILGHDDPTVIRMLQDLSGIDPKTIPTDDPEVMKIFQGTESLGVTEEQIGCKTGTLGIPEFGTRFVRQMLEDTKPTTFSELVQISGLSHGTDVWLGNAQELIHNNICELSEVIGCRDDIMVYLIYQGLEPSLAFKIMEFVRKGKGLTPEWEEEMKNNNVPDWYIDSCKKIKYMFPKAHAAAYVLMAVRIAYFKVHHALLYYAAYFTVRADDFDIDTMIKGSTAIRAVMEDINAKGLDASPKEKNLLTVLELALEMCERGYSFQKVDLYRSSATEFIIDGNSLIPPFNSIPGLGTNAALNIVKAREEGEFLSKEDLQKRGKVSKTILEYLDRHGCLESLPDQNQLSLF
In short: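 Reconstituted B. subtilis Pol III holoenzyme (PolC, beta clamp, SSB, primase) preincubated with compound, then M13Gori single-stranded circular template with dNTPs/NTPs added; room temperature reaction. Stopped with EDTA/PicoGreen; dsDNA fluorescence read, EDTA as full-inhibition control.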

[11] = molecular target: Tumor susceptibility gene 101 protein (Homo sapiens) (UniProt Q99816); test: qHTS Validation Assay for Iinhibitors of HIV-1 Budding by Blocking the Interaction of PTAP/TSG101 (AID 485342; calls by dose curve); settings: TSG101-PTAP binding, fluorescence polarization, 4-point titration; series mostly up to 115 µM
Tumor susceptibility gene 101 protein (Homo sapiens), sequence (Q99816 whole entry, looked up, the tested form may be a part): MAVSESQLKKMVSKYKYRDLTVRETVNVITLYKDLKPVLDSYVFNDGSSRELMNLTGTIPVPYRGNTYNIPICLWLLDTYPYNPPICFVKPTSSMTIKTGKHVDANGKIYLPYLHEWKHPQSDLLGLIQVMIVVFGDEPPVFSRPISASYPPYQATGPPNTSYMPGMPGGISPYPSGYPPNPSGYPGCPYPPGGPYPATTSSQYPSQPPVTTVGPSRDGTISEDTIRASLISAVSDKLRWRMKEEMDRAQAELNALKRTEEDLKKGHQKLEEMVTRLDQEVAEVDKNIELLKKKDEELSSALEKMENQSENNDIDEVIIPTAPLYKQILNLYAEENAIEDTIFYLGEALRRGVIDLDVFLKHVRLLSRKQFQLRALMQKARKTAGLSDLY
In short: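 Tsg101 binding domain (10 uM) with FITC-labeled PTAP peptide (50 nM) in HEPES pH 7.5 buffer, 20 min at r.t. with compounds. Binding measured by fluorescence polarization.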

[12] = qHTS for differential inhibitors of proliferation of Plasmodium falciparum line D10 (AID 1877); settings: series mostly up to 28.7 µM;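 note: parasites grown with compound for 72 h before DNA staining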
[13] = molecular target: Ferritin light chain (Equus caballus) (UniProt P02791); test: qHTS Validation Assay for Identification of Novel General Anesthetics (AID 2323); settings: horse apoferritin, anesthetic-site fluorescent probe displacement; series mostly up to 76.9 µM
Ferritin light chain (Equus caballus), sequence (P02791 2-175 limits assumed): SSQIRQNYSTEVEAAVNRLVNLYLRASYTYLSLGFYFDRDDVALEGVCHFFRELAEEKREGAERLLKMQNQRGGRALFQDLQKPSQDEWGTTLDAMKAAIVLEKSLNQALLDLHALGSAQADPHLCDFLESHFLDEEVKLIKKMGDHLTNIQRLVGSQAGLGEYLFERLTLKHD
In short: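 Horse-spleen apoferritin (10 uM) in PBS with 50% saturated 1-aminoanthracene; compounds pin-transferred, 10 min at room temperature. Fluorescence read at 380/535 nm, normalized to free 1-AMA and 1-AMA/apoferritin values; four-parameter Hill fit.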

[14] = molecular target: RecQ-like DNA helicase BLM (Homo sapiens) (UniProt P54132); test: qHTS Validation Assay for Inhibitors of Bloom's syndrome helicase (BLM) (AID 2364); settings: BLM helicase DNA unwinding, fluorescence, in vitro; series mostly up to 57.1 µM; note: potency is the fitted concentration of half-maximal effect
RecQ-like DNA helicase BLM (Homo sapiens), sequence (P54132 whole entry, looked up): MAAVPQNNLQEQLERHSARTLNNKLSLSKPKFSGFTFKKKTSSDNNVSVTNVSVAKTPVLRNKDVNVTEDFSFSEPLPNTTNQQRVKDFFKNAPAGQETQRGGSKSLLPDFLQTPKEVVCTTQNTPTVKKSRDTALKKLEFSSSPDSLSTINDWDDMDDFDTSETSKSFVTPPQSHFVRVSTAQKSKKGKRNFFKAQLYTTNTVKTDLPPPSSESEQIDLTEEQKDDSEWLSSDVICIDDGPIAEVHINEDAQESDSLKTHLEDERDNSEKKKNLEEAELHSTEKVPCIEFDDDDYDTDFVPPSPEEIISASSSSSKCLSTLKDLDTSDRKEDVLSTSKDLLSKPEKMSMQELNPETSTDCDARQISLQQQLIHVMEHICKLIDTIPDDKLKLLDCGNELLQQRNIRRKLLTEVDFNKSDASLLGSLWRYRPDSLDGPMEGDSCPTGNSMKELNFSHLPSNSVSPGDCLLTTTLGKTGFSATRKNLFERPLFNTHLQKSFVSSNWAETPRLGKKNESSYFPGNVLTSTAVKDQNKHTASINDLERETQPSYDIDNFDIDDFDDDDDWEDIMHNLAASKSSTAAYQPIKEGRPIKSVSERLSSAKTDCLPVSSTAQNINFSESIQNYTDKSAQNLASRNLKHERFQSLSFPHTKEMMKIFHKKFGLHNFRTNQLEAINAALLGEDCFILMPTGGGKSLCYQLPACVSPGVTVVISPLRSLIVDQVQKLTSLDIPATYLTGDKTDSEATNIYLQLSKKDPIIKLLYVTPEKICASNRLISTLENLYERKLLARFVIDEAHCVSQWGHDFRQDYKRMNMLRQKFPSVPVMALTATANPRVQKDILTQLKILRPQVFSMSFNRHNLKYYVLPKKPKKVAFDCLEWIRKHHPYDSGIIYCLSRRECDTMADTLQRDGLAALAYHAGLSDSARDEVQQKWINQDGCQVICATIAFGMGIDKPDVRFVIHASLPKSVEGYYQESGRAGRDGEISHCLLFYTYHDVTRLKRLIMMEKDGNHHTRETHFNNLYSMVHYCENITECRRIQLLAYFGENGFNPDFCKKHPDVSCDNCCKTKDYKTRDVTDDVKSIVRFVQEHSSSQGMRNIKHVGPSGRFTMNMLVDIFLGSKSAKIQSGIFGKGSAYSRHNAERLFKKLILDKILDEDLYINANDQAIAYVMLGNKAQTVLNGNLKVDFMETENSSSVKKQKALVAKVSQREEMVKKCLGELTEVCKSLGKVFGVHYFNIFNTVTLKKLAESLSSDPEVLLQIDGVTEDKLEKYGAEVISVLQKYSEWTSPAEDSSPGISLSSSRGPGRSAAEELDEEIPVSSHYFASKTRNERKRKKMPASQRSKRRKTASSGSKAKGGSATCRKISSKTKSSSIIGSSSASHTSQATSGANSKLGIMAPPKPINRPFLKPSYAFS
In short: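 50 nM BLM preincubated 15 min at room temperature with compound in pH 8.0 Tris buffer containing 2.5 ug/ml poly(dI-dC); started with 200 nM TAMRA/BHQ-2 forked duplex and 2 mM ATP (final). Unwinding read as TAMRA fluorescence increase, two reads 2 h apart.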

[15] = molecular target: Ubiquitin carboxyl-terminal hydrolase 2 (Homo sapiens) (UniProt O75604); test: qHTS Validation Assay for Inhibitors of Ubiquitin-specific Protease USP2a Using CHOP2 as the Reporter (AID 463106); settings: USP2a cleavage of CHOP2 reporter, enzymatic; series mostly up to 38.3 µM; note: potency is the fitted concentration of half-maximal effect
Ubiquitin carboxyl-terminal hydrolase 2 (Homo sapiens), sequence (O75604 whole entry, looked up): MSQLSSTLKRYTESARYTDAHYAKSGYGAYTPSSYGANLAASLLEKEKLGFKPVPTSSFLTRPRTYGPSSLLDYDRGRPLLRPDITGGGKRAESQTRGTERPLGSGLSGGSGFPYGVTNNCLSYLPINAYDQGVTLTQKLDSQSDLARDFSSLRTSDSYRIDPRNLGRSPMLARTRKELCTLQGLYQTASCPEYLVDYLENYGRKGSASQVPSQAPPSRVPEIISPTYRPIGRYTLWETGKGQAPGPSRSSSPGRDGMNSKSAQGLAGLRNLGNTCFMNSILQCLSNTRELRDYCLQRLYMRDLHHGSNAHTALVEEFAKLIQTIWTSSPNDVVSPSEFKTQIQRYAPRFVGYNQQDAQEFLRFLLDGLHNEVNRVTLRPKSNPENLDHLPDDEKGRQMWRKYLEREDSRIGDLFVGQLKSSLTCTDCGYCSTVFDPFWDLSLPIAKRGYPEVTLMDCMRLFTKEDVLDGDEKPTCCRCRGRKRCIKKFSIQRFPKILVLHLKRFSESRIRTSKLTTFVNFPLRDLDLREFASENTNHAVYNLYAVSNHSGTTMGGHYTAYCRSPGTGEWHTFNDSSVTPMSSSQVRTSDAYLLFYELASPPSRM
In short: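 Fluorescence read-out at Ex 485nm/Em 531nm after 60min RT, following addition of 25nM Ub-CHOP2 plus 25nM reporter substrate to USP2 core (10nM) pretreated 30min with compound. Data normalized to NEM full inhibition; concentration-response curves fitted.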

[16] = qHTS Validation Assay to Find Inhibitors of Chronic Active B-Cell Receptor Signaling (AID 485345; active = well fitted curve in the direction sought with a large enough effect in the main read-out, with a control signal flat, not every such curve was filed as active); settings: ABC-DLBCL cells, chronic BCR signaling reporter, CBG luciferase; series mostly up to 46.1 µM
In short: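 TMD8 ABC-DLBCL cells stably carrying doxycycline-inducible IkappaBalpha–green luciferase fusion plus unfused red luciferase; compounds 46 uM to 3 nM, 4 h at 37C with doxycycline. Corrected green/red luminescence ratio normalized to 10 uM MG-132 and basal cell wells; curves fitted.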

[17] = qHTS for differential inhibitors of proliferation of Plasmodium falciparum line W2 (AID 1883); settings: Potency: Plasmodium falciparum W2 proliferation inhibition; series mostly up to 28.7 µM;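 note: parasites grown with compound for 72 h before lysis and staining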; note: potency is the fitted concentration of half-maximal effect

Measured: Potency

Nc1ccc(CCNc2ncnc3c2ncn3C2OC(CO)C(O)C2O)cc1 (centres undefined)
inactive: [1] | [2] | [3] | [4] | [5] | [6] | [7] | [8] | [9] | [10] | [11]

c1ccc2nc(C3=NCCN3)ccc2c1
inactive: [12] | [2] | [13] | [4] | [14] | [5] | [6] | [7] | [8] | [9] | [15] | [10] | [11] | [16]

COC(=O)C1=C(C)NC(C)=C([N+](=O)[O-])C1c1ccccc1C(F)(F)F (centres undefined)
active: [17] 12.6 µM
inactive: [12] | [4] | [5] | [6] | [7] | [8] | [9] | [15] | [10] | [11] | [16]

O=c1onc2cnc3ccccc3n12
active: [2] 5.62 µM
inactive: [1] | [17] | [13] | [4] | [14] | [5] | [6] | [7] | [15] | [10] | [11]

O=C(N[C@@H](Cc1ccccc1)C(=O)CCl)OCc1ccccc1
inactive: [13] | [4] | [15] | [10]
active: [1] 11.2 µM | [17] 8.91 µM | [2] 14.1 µM | [7] 5.21 µM | [9] 2.82 µM

NCC(O)c1ccc(O)c(O)c1 (centres undefined)
active: [17] 11.2 µM
inactive: [1] | [13] | [4] | [5] | [6] | [7] | [8] | [9] | [15] | [10] | [11] | [16]

Cc1nc(N=Nc2cc(S(=O)(=O)O)c3cc([N+](=O)[O-])cc(S(=O)(=O)O)c3c2)c(COP(=O)(O)O)c(C=O)c1O
inactive: [1] | [17] | [3] | [14] | [5] | [6] | [7] | [8] | [9] | [15] | [11] | [16]
active: [4] 11.2 µM

NC(N)=NC(N)=Nc1ccccc1
inactive: [1] | [3] | [13] | [4] | [5] | [6] | [7] | [8] | [9] | [15] | [16]

CCCn1c(=O)c2[nH]c(C3CCCC3)nc2n(CCC)c1=O
inactive: [1] | [2] | [13] | [4] | [14] | [5] | [6] | [7] | [8] | [15] | [10] | [11]

COC(=O)C(C)(N)Cc1ccc(O)cc1 (centres undefined)
active: [17] 12.6 µM
inactive: [1] | [3] | [13] | [4] | [14] | [5] | [6] | [7] | [8] | [9] | [15] | [11] | [16]

CCCn1c(=O)c2[nH]c(-c3ccc(S(=O)(=O)O)cc3)nc2n(CCC)c1=O
inactive: [12] | [3] | [4] | [14] | [5] | [6] | [7] | [8] | [9] | [10] | [11]

CCC(=O)N1CCN(C(=O)c2ccccc2)CC1
inactive: [3] | [4] | [5] | [6] | [7] | [9] | [10] | [11] | [16]

C=C1C(=O)O[C@@H]2[C@H]3O[C@]3(C)CCC=C(C)CC[C@@H]12
active: [17] 10 µM | [2] 11.2 µM | [9] 14.1 µM
inactive: [4] | [14] | [6] | [7] | [15] | [10]

O=C(O)C1=CC(=C(c2ccc(O)c(C(=O)O)c2)c2ccc(O)c(C(=O)O)c2)C=CC1=O
active: [14] 0.794 µM | [15] 1.04 µM | [10] 3.36 µM
inactive: [1] | [5] | [6] | [7] | [8] | [11]

Nc1nc2ccc(Cl)cc2c2nc(-c3ccco3)nn12
inactive: [4] | [14] | [6] | [11]

COc1cc([C@@H]2c3cc4c(cc3[C@H](O)C3COC(=O)[C@@H]32)OCO4)cc(OC)c1OC (some centres undefined)
inactive: [3] | [13] | [4] | [14] | [6] | [15] | [10]

COc1cccc(OC)c1OCCNCC1CSc2ccccc2O1 (centres undefined)
active: [17] 3.98 µM | [2] 12.6 µM
inactive: [13] | [4] | [14] | [5] | [6] | [7] | [9] | [10] | [11]

OC1(c2ccc(Cl)cc2)CCN(Cc2c[nH]c3ccccc23)CC1
inactive: [13] | [4] | [14] | [5] | [6] | [9] | [15] | [10] | [11]

NC[C@@H]1O[C@H](c2ccccc2)Cc2c1ccc(O)c2O
inactive: [5] | [6] | [7] | [8] | [15] | [10] | [11]

CC(=O)O[C@H]1CC2(C)[C@@H](C[C@@H](O)[C@H]3[C@@]4(C)CC[C@@H](O)[C@@H](C)[C@@H]4CC[C@@]32C)C1=C(CCC=C(C)C)C(=O)O (some centres undefined)
active: [17] 10 µM
inactive: [3] | [13] | [4] | [14] | [5] | [6] | [7] | [8] | [9] | [15] | [10] | [11] | [16]

COc1ccccc1N1CCN(CCN(C(=O)c2ccc(F)cc2)c2ccccn2)CC1
active: [17] 8.91 µM
inactive: [13] | [4] | [5] | [6] | [7] | [8] | [9] | [15] | [10] | [11] | [16]

O=C1NC(=O)c2cc(Nc3ccccc3)c(Nc3ccccc3)cc21
active: [17] 10 µM | [2] 8.91 µM
inactive: [13] | [4] | [5] | [6] | [7] | [8] | [15] | [10] | [11]

O=C(O)C1CCNCC1
inactive: [1] | [4] | [14] | [5] | [6] | [7] | [8] | [9] | [15] | [10]
